# Screening data from PubChem BioAssay.
# Most compounds without a hit are left out; they make up all but 3.5% or so of the library.
# Tb PYK inh: qHTS of Trypanosoma Brucei Inhibitors. TbPYK enzyme, Kinase-Glo Plus ATP luminescence, 45 min. Potency, µM (highest dose often 76.8 µM), for the others: at the top dose activity, negative = inhibition, hits mostly inhibitors. 0.12% of 410,000 active. AID 624173, 2012; also: % is scaled to controls: 0 for no effect and ±100 for the full control effect; nearly all actives have a fitted effect of over 50% in size
#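 T. brucei PYK with substrate was exposed to pin-transferred compounds across a concentration series, then started with 130 uM ADP (final). After 45 min at room temperature, Kinase-Glo Plus luminescence was read, normalized and curve-fitted.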
# Giardia FBPA inh-1: qHTS Assay for Inhibitors of Fructose-1,6-bisphosphate Aldolase from Giardia Lamblia; purified Giardia FBPA; Potency, µM (highest dose often 59.6 µM), without a hit: at the top dose activity, negative = inhibition, most hits filed as inhibitors; AID 2451, 2010; 0.71% of 290,000 active; also: % is scaled to controls: 0 for no effect and ±100 for the full control effect; nearly all actives have a fitted effect of over 55% in size
#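 40 nM FBPA preincubated 10 min at RT with compound (up to 57.5 uM final), then substrate plus GAPDH/TPI/NAD/arsenate coupling and diaphorase/resazurin added. Fluorescence read after 20 min at RT, 525/598 nm.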
# Sm TGR inh: qHTS Assay for the Inhibitors of Schistosoma Mansoni Peroxiredoxins; Schistosoma mansoni thioredoxin glutathione reductase (TGR), Q962Y6; purified TGR, DTNB reduction, TNB absorbance 405 nm; Potency, µM (series often up to 114 µM), without a hit: at the highest dose activity change, negative = inhibition, hits mostly inhibitors; 3% of 360,000 active; also: % is scaled to controls: 0 for no effect and ±100 for the full control effect; nearly all actives have a fitted effect of over 60% in size
#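 TGR 20 nM + NADPH 100 uM (dispensed conc.), cpd preinc 15 min RT; start with NADPH (500 uM addition) then DTNB (15 mM addition). Kinetic TNB absorbance, 405 nm filter. Four-parameter Hill fit across titration.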
# LmPK inhibitor: qHTS Assay for Inhibitors of Leishmania Mexicana Pyruvate Kinase (LmPK); Q27686; purified LmPK, Kinase-Glo ATP luminescence, 1 h; Potency, µM (top dose mostly 57.5 µM), inactives show at the top dose activity change, negative = inhibition, usual class: inhibitors; 0.37% of 290,000 active; also: % is scaled to controls: 0 for no effect and ±100 for the full control effect
#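 Purified LmPK (0.1 nM) with 0.5 mM PEP and 0.1 mM ADP in imidazole buffer pH 7.2 with MgCl2/KCl, 1 h at room temperature. ATP formed was read by luciferase luminescence and normalized to no-enzyme and uninhibited controls.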
# NS1 function inh: qHTS Assay for Inhibitors of Influenza NS1 Protein Function | AID 2326, 2010 | 0.4% of 270,000 active | Potency, µM (doses to about 46.1 µM), for the others: at the top dose activity, positive = more growth; calls by dose curve; also: actives are rising curves; nearly all actives have a fitted effect of over 50% in size
#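 In this qHTS, NS1 from influenza A is expressed in budding yeast, where it slows growth. Cells are switched from glucose to 2% galactose medium (pH 6.0, -URA), treated with compound, and growth recovery is read at OD600.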
# RE007 growth inh: qHTS Assay for Inhibitors of the HIV-1 protein Vpr; Potency, µM (highest dose often 92.2 µM), inactives show top-dose activity change, negative = less growth, most hits filed as inhibitors; 0.21% of 360,000 active; S. pombe RE007 Vpr strain, BacTiter-Glo ATP luminescence, 24 h; active = well fitted falling curve with a large enough effect; inconclusive = small, poorly fitted or top-dose-only effect; inactive = no such curve, though single readings can be large or run the other way; also: % is scaled to controls: 0 for no effect and ±100 for the full control effect; nearly all actives have a fitted effect of over 50% in size
#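 Fission yeast RE007 carrying one integrated HIV-1 vpr copy, seeded at OD 0.01 in PMG+AL medium with 23 nL pinned compound. Grown 24 h at 30 degrees; viability read by BacTiter-Glo luminescence after 5 min.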
# Giardia growth: qHTS Assay for Inhibitors of Fructose-1,6-bisphosphate Aldolase from Giardia Lamblia: Giardia lamblia growth inhibition | 5% of 1,500 active | shares compounds with Giardia FBPA inh-1 | Giardia lamblia trophozoite growth inhibition | Potency, µM (doses to about 57.5 µM), without a hit: at the top dose activity change, negative = inhibition, hits mostly inhibitors;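 also: trophozoites exposed to compound for 48 h at 37 °C; % is scaled to controls: 0 for no effect and ±100 for the full control effect; nearly all actives have a fitted effect of over 70% in size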
# Mammalian tox: qHTS Assay for Inhibitors of Fructose-1,6-bisphosphate Aldolase from Giardia Lamblia: Mammalian cellular toxicity. shares compounds with Giardia FBPA inh-1. mammalian cell viability counter-screen, qHTS. Potency, µM (top dose mostly 57.5 µM), without a hit: at the highest dose viability change, negative = toxicity, hits mostly inhibitors. 4% of 1,500 active;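 also: Chinese hamster ovary cells used as mammalian cytotoxicity surrogate; viability measured as cellular ATP by luminescence; compound exposure lasted 48 h before reading; % is scaled to controls: 0 for no effect and ±100 for the full control effect; nearly all actives have a fitted effect of over 60% in size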
# Giardia FBPA inh-2: qHTS Assay for Inhibitors of Fructose-1,6-bisphosphate Aldolase from Giardia Lamblia: Primary screen confirmation | shares compounds with Giardia FBPA inh-1 | purified Giardia aldolase enzyme activity, qHTS | Potency, µM (titrated, usually from 57.5 µM), inactives show at the highest dose activity change, negative = inhibition, most hits filed as inhibitors | 5% of 1,500 active | AID 2787, 2010; also: % is scaled to controls: 0 for no effect and ±100 for the full control effect; nearly all actives have a fitted effect of over 45% in size
# Rabbit aldolase: qHTS Assay for Inhibitors of Fructose-1,6-bisphosphate Aldolase from Giardia Lamblia: Rabbit FBPA Selectivity; shares compounds with Giardia FBPA inh-1; Rabbit muscle FBPA enzyme inhibition, selectivity counter-screen; Potency, µM (series often up to 57.5 µM), for the others: at the top dose activity, negative = inhibition, actives largely listed as inhibitors; 4% of 1,500 active; AID 2794, 2010; also: % is scaled to controls: 0 for no effect and ±100 for the full control effect; nearly all actives have a fitted effect of over 60% in size
# Target sequence (P00883 whole entry, looked up): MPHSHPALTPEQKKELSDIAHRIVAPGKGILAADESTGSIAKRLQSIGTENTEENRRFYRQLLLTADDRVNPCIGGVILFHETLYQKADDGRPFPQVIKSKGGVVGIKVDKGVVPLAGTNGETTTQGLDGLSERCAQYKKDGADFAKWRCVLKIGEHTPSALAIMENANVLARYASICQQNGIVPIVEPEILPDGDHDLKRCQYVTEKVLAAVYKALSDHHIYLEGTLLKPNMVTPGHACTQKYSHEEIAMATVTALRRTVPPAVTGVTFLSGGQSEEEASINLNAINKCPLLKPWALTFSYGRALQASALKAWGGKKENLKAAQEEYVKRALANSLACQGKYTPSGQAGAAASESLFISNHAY
# GAPDH counter: qHTS Assay for Inhibitors of Fructose-1,6-bisphosphate Aldolase from Giardia Lamblia: Coupling assay counterscreen confirmation; Potency, µM (highest dose often 57.5 µM), for the others: at the top dose activity change, negative = inhibition, usual class: inhibitors; shares compounds with Giardia FBPA inh-1; GAPDH coupling enzyme counterscreen, biochemical, qHTS; 6% of 1,500 active; also: % is scaled to controls: 0 for no effect and ±100 for the full control effect; nearly all actives have a fitted effect of over 55% in size
# Starred values were filed as active, the others as inactive; ? = inconclusive; . = no result shown; [ ] = remark or other dose. Unless noted, calls follow the shape of the dose curve; as a rule, active = well fitted curve in the direction sought with a large enough effect; inconclusive = small, poorly fitted or top-dose-only effect, or another doubt; inactive = no such curve, though single readings can be large; an effect the other way counts as inactive or inconclusive. Potency is read from the fitted curve at half-maximal effect.
SMILES,Tb PYK inh,Giardia FBPA inh-1,Sm TGR inh,LmPK inhibitor,NS1 function inh,RE007 growth inh,Giardia growth,Mammalian tox,Giardia FBPA inh-2,Rabbit aldolase,GAPDH counter
COc1ccc(N2C(=O)CC(NNc3ncc(Cl)cc3Cl)C2=O)cc1 (stereo not drawn),4%,16µM*,-10%,-4%,.,-17%,-1%[10.4 µM],-13%,12%,5%,8%
COc1ccc(-n2nnnc2SCC(=O)c2ccc(O)c(O)c2)cc1,-6%,?,-19%,5%,1%,6%,-3%[38.3 µM],?,-25%,-11%,-32%
CCCN1CCN(CCCNC(=O)c2ccc3nc(N4CCCCC4)sc3c2)CC1,-1%,-11%,-12%,-1%,-3%,-1%,.,.,.,.,.
O=S(=O)(NCc1ccccn1)C(F)(F)F,0%,2.8µM*,-11%,1%,0%,5%,2%[10.4 µM],1%,10%,6%,11%
COc1ccc(NS(=O)(=O)c2c(C)cc(C)cc2C)cn1,0%,?,-21%,-11%,-28%,-2%,-13%[38.3 µM],1%,-17%,-20%,-20%
CN(C)C(CNC(C(=O)Nc1ccc([N+](=O)[O-])cc1Br)c1ccccc1)c1ccccc1 (stereo not drawn),21%,20µM*,-16%,0%,.,-13%,-12%[10.4 µM],-20%,1%,-4%,2%
CCOC(=O)N1CCc2c(sc3c2c(=O)n(Cc2ccccc2)c(=O)n3CC(=O)Nc2ccc(F)cc2)C1,-3%,.,5%,.,.,.,.,.,.,.,.
CC(=O)/C(=N\Nc1ccc(C)cc1)Sc1nncn1C,?,3.5µM*,-13%,-25%,4%,6%,-5%[38.3 µM],-1%,-2%,-2%,-21%
COc1ccc(NC(=O)c2cn3c4c(ccc(Cl)c4c2=O)OC(C)C3)cc1OC (stereo not drawn),0%,.,-8%,.,.,.,.,.,.,.,.
COc1ccc(CN2CCN(Cc3c[nH]c4ccccc34)CC2)cc1,28%,?,-18%,-11%,5%,-16%,-9%[38.3 µM],2%,-4%,-5%,-12%
O=c1cc(O)c2sc(Nc3ccc(F)c(Cl)c3)nc2[nH]1,-18%,2µM*,-1%,-1%,.,-6%,0%[10.4 µM],4%,?,?,?
CNC(=S)NNS(=O)(=O)c1ccc(OC)cc1OC,-21%,20µM*,3%,8%,.,7%,22%,-4%,2%,6%,7%
CN(CCOc1ccccc1)CC(=O)Nc1ccc(S(=O)(=O)N2CCCC2)cc1,22%,16µM*,-8%,-8%,-1%,-13%,?,1%,8%,12%,2%
